Bioassay records from PubChem BioAssay.
Shown are actives, neighbours in structure and some others; about 27% of the full set was active somewhere.
PTK2B oligo ant: blocks oligomerization of human Pyk2 in cells; AID 1347419; hit rate 0.83% among 99,000; z-score (the deposit names both 25 µM and 10 µM); Q14289; Q293 cells, Pyk2 FERM NanoBiT luminescence; hits give low values;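 active means Z-score of -3 or lower, scaled per plate to the spread of control and sample wells; inactive means z-score above -3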;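 further: negative z-score means lost luminescence so less FERM oligomerization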
CYP2C19 activ: increases human CYP2C19 enzyme activity. activation factor at 5 µM. recombinant CYP2C19, luciferin-H EGE luminescence; hits give high values; 0 = fully inhibited enzyme, 1 = untreated enzyme. P33261. 96,000 tested, under 10 active;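 active means activation factor of at least 2 at 5 µM in the primary screen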
Target sequence (P33261 whole entry, looked up): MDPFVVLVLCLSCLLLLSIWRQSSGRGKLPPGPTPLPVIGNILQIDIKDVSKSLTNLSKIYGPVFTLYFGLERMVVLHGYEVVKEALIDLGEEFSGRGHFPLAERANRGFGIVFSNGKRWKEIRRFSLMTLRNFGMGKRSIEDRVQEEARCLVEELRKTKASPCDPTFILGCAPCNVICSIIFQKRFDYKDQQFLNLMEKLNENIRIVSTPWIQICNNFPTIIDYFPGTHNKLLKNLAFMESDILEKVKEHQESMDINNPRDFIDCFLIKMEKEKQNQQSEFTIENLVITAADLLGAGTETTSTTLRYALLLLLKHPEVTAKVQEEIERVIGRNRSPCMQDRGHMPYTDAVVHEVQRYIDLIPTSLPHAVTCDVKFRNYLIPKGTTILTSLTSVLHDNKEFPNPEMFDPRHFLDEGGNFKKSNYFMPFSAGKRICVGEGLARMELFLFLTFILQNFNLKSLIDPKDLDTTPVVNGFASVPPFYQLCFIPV
CYP2C19 inhib: blocks human cytochrome P450 2C19. CYP2C19 Supersomes, luciferin-H EGE luminescence, 30 min. inhibition, % at 5 µM. hit rate 21% among 96,000. AID 778;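 active means CYP2C19 inhibition above a set limit at 5 µM in the primary screen, cut at about 50% in these data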
Cav3 T inh: human Cav3.2 channel inhibition, primary screen; hit rate 4% among 100,000; Cav3.2-expressing cells, Fluo-4 calcium fluorescence FDSS; hits give low values; B-score at 10 µM;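 active means single-dose well whose peak fluorescence ratio is a statistical outlier from its plate by either plate-standardised score or position-corrected B-score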
CYP2C9 inh: blocks human cytochrome P450 2C9. CYP2C9 Supersomes, luciferin-H conversion, luminescence. AID 777. P11712. inhibition, % at 5 µM. hit rate 20% among 96,000;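 active means blocking of liver enzyme CYP2C9 beyond about 50% at 5 µM, limit read from the data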
CYP2C9 activ: CYP2C9 (human) activation; activation factor at 5 µM; AID 1024; P11712; hit rate 1.4% among 96,000; recombinant CYP2C9, luciferin-H conversion, luminescence; hits give high values; factor 1 = untreated enzyme, 0 = blocked;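 active means activation factor of 2 or more for CYP2C9 at a 5 µM dose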
Large screens that a line does not name were inactive.

CCCNS(=O)(=O)c1ccc(OCC(=O)NCc2ccc3c(c2)OCO3)cc1	CYP2C19 inhib 54.4, CYP2C9 inh 62.2
Cc1ccc(NC(=O)N2CCC(O)(c3ccc(Cl)cc3)CC2)cc1	CYP2C19 inhib 96, Cav3 T inh -4.3, CYP2C9 inh 71
O=C(CSc1nnc(-c2ccccc2)n1Cc1ccco1)NCc1ccc2c(c1)OCO2	Cav3 T inh -4.1, CYP2C9 inh 67
CCOCCCN(Cc1ccco1)C(=O)c1cc2c(=O)[nH]c3ccc(C)cc3c2s1	none (no result: PTK2B oligo ant)
Nc1ccc(OCc2ccccc2)cc1	none (no result: PTK2B oligo ant, CYP2C19 activ, CYP2C19 inhib, CYP2C9 inh, CYP2C9 activ)
CC(=O)Nc1ccc(S(=O)(=O)NCCc2ccc(S(N)(=O)=O)cc2)cc1	none
CNC(=O)c1sc(-c2ccccc2)nc1C	none
O=C(NCc1ccccn1)C1(C(F)(F)F)C/C(=C\CCO)CCCO1 (stereo unspecified)	none (no result: PTK2B oligo ant, CYP2C19 activ, CYP2C19 inhib, CYP2C9 inh, CYP2C9 activ)
COc1ccccc1-c1nc(C#N)c(N2CCc3ccccc3C2)o1	CYP2C19 inhib 84, CYP2C9 inh 75
CN1CCN(C(=O)c2cc(-c3ccco3)on2)CC1	none
CCOc1ccccc1NC(=S)NC(=O)CCCOc1ccc(Cl)cc1Cl	none
O=C(OCCCN=C1NS(=O)(=O)c2ccccc21)c1ccc(F)cc1	none
C/C(N)=C(/C#N)C(=O)CN1CCCCC1	none
NC(=O)C1CCN(C(=S)c2cccs2)CC1	none
CCCCCNC(=O)c1ccc2c(=O)[nH]c3c(C(=O)NCC4CCCO4)sc(=S)n3c2c1 (stereo unspecified)	CYP2C9 inh 95
CC1Cc2ccccc2N1S(=O)(=O)c1cccs1 (stereo unspecified)	CYP2C19 inhib 80.9
Oc1ccc(C2Nc3cccc4cccc(c34)N2)c(O)c1	CYP2C19 inhib 66.4 (no result: CYP2C9 inh, CYP2C9 activ)
CC(CC(C)C(=O)N1CCOCCN(C(=O)C(C)CC(C)C(=O)O)CCOCC1)C(=O)O (stereo unspecified)	none
O=C(CCCSc1nnc(-c2cccs2)n1CC1CCCO1)c1ccccc1 (stereo unspecified)	CYP2C19 inhib 73, CYP2C9 inh 69
Cc1ccc(S(=O)(=O)N2C(=O)C(c3ccccc3)SC2=Nc2ccccc2)cc1 (stereo unspecified)	none
Cc1cc(C)c(C#N)c(Sc2nnnn2-c2ccccc2)n1	CYP2C19 inhib 56.6 (no result: PTK2B oligo ant)
O=C(CCc1ccccc1)Nc1cc(C(F)(F)F)ccc1Cl	CYP2C19 inhib 62.0, CYP2C9 activ 3.9
CCOc1ccc(CCn2c(-c3ccco3)nc3ccccc3c2=O)cc1OCC	CYP2C19 inhib 79.3 (no result: Cav3 T inh)
Cc1c(C(=O)c2no[n+]([O-])c2C(=O)c2cnn(C)c2C)cnn1C	none
Cc1ccccc1NC(=O)C1CCCN(S(=O)(=O)c2c(C)noc2C)C1 (stereo unspecified)	none
CC(C)C(=O)Nc1ccccc1N1CCN(S(C)(=O)=O)CC1	none
COc1ccc(/C(O)=C2\C(=O)C(=O)N(Cc3ccco3)C2c2cc(OC)ccc2OC)cc1 (stereo unspecified)	none (no result: CYP2C19 activ, CYP2C19 inhib, Cav3 T inh, CYP2C9 inh, CYP2C9 activ)
COc1ccc(Cl)cc1C(=O)CSc1nc(N)cc(N)n1	CYP2C9 activ 4.1
COC(=O)c1cc(C(=O)OC)cc(N2C(=O)CN=C2Nc2nc(C)cc(C)n2)c1	none
CCOC(=O)C1=C(CNCCc2ccc(Cl)cc2)NC(=O)NC1c1ccc2c(c1)OCO2 (stereo unspecified)	CYP2C19 inhib 86, Cav3 T inh -4.6, CYP2C9 inh 89
Cc1c(NC(C)c2ccccc2O)c(=O)n(-c2ccccc2)n1C (stereo unspecified)	none
Fc1ccccc1NC(=S)NCCc1ccccc1	CYP2C19 inhib 80
OC1(c2cccc(F)c2)CCN(Cc2ccncc2)CC1	CYP2C19 inhib 65.0
CCOC(=O)C1CCN(C(=O)/C=C/c2ccc(OC)cc2)CC1	CYP2C19 inhib 86.7
C=CCN=C(NC#N)SCc1ccccc1Cl	CYP2C19 inhib 89.4
CCOC(=O)/C(N=Nc1c(Br)cc(Br)cc1Br)=C(\C)O	none
O=C(c1ccccc1)c1nn(-c2ccc(Cl)cc2)c(=O)cc1C(F)(F)F	CYP2C19 inhib 75, CYP2C9 inh 53
Cc1nn(C(C)C(=O)Nc2ccc(Cl)cn2)c(C)c1[N+](=O)[O-] (stereo unspecified)	CYP2C19 inhib 74
CCCOc1ccc(C(=O)Nn2c(C)nc3ccccc3c2=O)cc1	none
CCOC(=O)N1CCN(C(=O)Cn2ncn3nc(-c4cccs4)cc3c2=O)CC1	none
Cc1cc(C)n(-c2c(F)c(F)c(CO)c(F)c2F)n1	none
CCN(CC)CCCN1C(=O)CSC1c1ccc2c(c1)OCO2 (stereo unspecified)	none
Cc1c(O)ccc2c3c(c(=O)oc12)CCCC3	CYP2C19 inhib 69, CYP2C9 activ 3
CC1(C)CC(=O)C(C=Nc2ccc(O)cc2)=C(O)C1	none
CC(C)CC(=O)Nc1ccccc1N1CCN(C(=O)c2ccccc2)CC1	CYP2C19 inhib 77, CYP2C9 inh 76
Cc1cc(C)c(C#N)c(SCC(=O)NC2CC2)n1	none
O=C(c1ccc(Br)o1)N1CCN(c2ccccc2F)CC1	CYP2C19 inhib 91.9
CC(=O)Nn1c(-c2ccccc2)cc2ccccc21	none (no result: Cav3 T inh)
Cc1ccccc1Nc1nc(N)nc(COC(=O)c2cccc(S(=O)(=O)N(C)C)c2)n1	none (no result: CYP2C19 activ, CYP2C19 inhib, Cav3 T inh, CYP2C9 inh, CYP2C9 activ)
Cc1cc(NC(=O)COn2nnc3ccc(Cl)cc32)no1	CYP2C9 inh 77.2 (no result: Cav3 T inh)
O=C(Cc1ccc(Cl)c(Cl)c1)OCC(=O)c1ccc[nH]1	CYP2C19 inhib 91, CYP2C9 inh 52
O=C(Nc1ncn[nH]1)c1ccc(Cl)c(S(=O)(=O)N2CCCCCC2)c1	none
COC(=O)C(C)Sc1snnc1-c1ccccc1 (stereo unspecified)	CYP2C19 inhib 91.8, CYP2C9 inh 63.9
Cc1nn(C2CCCCC2)c(N)c1-c1ccccc1	Cav3 T inh -3.4
Oc1ccccc1CNCCCNCc1ccccc1O	none
Cc1cccc(N2CCN(C(=O)c3cccc(N4C(=O)C5CC=CC(C)C5C4=O)c3)CC2)c1C (stereo unspecified)	CYP2C9 inh 59
Cc1ccc(-c2nnn(CC(=O)N(Cc3ccccc3F)C(C(=O)NC3CCCC3)c3ccncc3)n2)o1 (stereo unspecified)	none (no result: CYP2C19 activ, CYP2C19 inhib, CYP2C9 inh, CYP2C9 activ)
COc1ccc(-c2noc(CCC(=O)N(C)c3cccc(C)c3)n2)cc1	CYP2C19 inhib 89, Cav3 T inh -5.8, CYP2C9 inh 83
CCOC(=O)/C=C/C(=O)OCC(=O)Nc1ccc(Cl)cn1	Cav3 T inh 3.4
CC1CCN(S(=O)(=O)c2cn(CC(=O)N3CCN(C)CC3)c(=O)c3ccccc23)CC1	none
O=C(c1cccs1)N1CCCC1	none (no result: CYP2C19 activ, CYP2C19 inhib, CYP2C9 inh, CYP2C9 activ)
CC(=O)Nc1ccc(S(=O)(=O)NC2(C(F)(F)F)C(=O)Nc3c2c(=O)[nH]c(=O)n3C)cc1 (stereo unspecified)	none
COc1cccc(C(=O)N2CCN(S(=O)(=O)Cc3ccccc3)CC2)c1OC	none (no result: CYP2C19 activ, CYP2C19 inhib, CYP2C9 inh, CYP2C9 activ)
